# Measurements: PubChem BioAssay (NCATS)
# Where “and” joins values, the source holds several entries; their conditions need not be identical. Equal entries are not always repeated. Results filed as inconclusive are left out. Calls of active or inactive are those of the source. Unless noted, calls come from the whole dose curve.
# Target: Thyroid hormone receptor beta (Homo sapiens) (UniProt P10828)
# Experiment: qHTS assay for small molecule agonists of thyroid hormone receptor beta signaling (AID 588545);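 note: 0% = DMSO only and 100% = 10 nM T3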
# Conditions: TR-UAS-bla GripTite HEK 293, beta-lactamase ratio, agonist mode, 18 h; series mostly up to 76.7 µM; activation: at the top concentration
# Outline: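 Stimulation of a TR-driven beta-lactamase reporter was quantified in GripTite HEK 293 cells. Compound series ran for 18 hrs; curves were normalized to T3 and DMSO controls and fitted to yield EC50.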
# Thyroid hormone receptor beta (Homo sapiens), sequence (P10828 whole entry, looked up): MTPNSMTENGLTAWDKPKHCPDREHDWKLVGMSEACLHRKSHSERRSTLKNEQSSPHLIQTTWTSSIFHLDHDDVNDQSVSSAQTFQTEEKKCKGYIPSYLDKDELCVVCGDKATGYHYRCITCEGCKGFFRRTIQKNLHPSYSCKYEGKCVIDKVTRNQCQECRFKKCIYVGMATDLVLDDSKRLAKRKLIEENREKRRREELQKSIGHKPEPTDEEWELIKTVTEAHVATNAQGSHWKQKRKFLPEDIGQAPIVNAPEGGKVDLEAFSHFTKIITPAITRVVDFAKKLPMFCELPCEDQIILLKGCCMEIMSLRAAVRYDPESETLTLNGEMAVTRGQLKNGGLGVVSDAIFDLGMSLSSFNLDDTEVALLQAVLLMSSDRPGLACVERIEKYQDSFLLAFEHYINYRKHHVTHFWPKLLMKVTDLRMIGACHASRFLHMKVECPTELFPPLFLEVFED
row,Structure (SMILES),activation
1,COC(C)(C)C,-1.92% (inactive)
2,C(CCOCC1CO1)COCC1CO1 (configuration not stated),-11% (inactive)
3,CN(C)c1ccc(N)cc1,9.04% (inactive)
4,O=[N+]([O-])/C=C/c1ccccc1,-23.6% (inactive)

# Tested on: not listed separately
# Experiment: qHTS assay for small molecule antagonists of retinoid X receptor alpha signaling (AID 588546; active = well fitted inhibition curve with a large enough effect in the signal ratio, with a control signal flat, not every such curve was filed as active; the % refers to the signal ratio;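 note: cells stimulated with 9-cis-retinoic acid as agonist; % is set by controls: 0 for no effect and ±100 for the full control effect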)
# Conditions: HEK293T RXRa-UAS-bla, beta-lactamase ratio, antagonist mode; measured here: W530 green channel, cytotoxicity proxy
# Outline: (§1)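 Beta-lactamase reporter inhibition, read as CCF4 fluorescence ratio (ex 405, em 460/530 nm) after 2 h at RT. HEK293T UAS-bla cells, 2500/well, were stimulated with 9-cis-RA at 500 or 100 nM final alongside test compound for 18 h at 37 C.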
row,Structure (SMILES),max response
1,O=C(O)C(Br)Br,-1.6%
2,Cc1ccc(OP(=O)(Oc2ccc(C)cc2)Oc2ccc(C)cc2)cc1,-10.5% and -16.2%
3,Oc1c(Cl)c(Cl)cc(Cl)c1Cl,-8.85%
4,Nc1ccc(Cc2ccc(N)c(Cl)c2)cc1Cl,-5.52%
5,CN(C)c1ccc(N(C)C)cc1,-9.82%
6,O=[N+]([O-])c1c(Cl)c(Cl)c(Cl)c(Cl)c1Cl,-1.28%
7,CN1CSC(=S)N(C)C1,5.73%
8,ClCC(Cl)Cl,2.25%
9,C=CC(=O)OCCO,-12.5%
10,CC(C)Br,4.33%
11,O=[N+]([O-])c1ccc(O)c([N+](=O)[O-])c1,-0.361%
12,CC(C)[N+](=O)[O-],10.7%
13,CCCC[N+](=O)[O-],-4.37%
14,Cc1cc(-c2cc(C)c(N)c(C)c2)cc(C)c1N,-0.244%
15,Nc1cc(Cl)ccc1O,-1.3%
16,CCN(N=O)C(N)=O,-10.6%
17,N#CC(Cl)(Cl)Cl,-17.2%

row,Structure (SMILES),max response
1,CCCCC(CC)COC(=O)c1ccc(C(=O)OCC(CC)CCCC)c(C(=O)OCC(CC)CCCC)c1 (configuration not stated),-7.98%
2,O=[N+]([O-])c1ccccc1CCl,9.99%
3,Cc1cc(C)cc(OP(=O)(Oc2cc(C)cc(C)c2)Oc2cc(C)cc(C)c2)c1,17.8%
4,N#CC(Br)Br,-2.67%
5,O=C(O)C(Cl)Br (configuration not stated),-6.53%
6,Nc1ccc([N+](=O)[O-])cc1N,7.14% and -1.85%
7,Cc1cc(N=Nc2ccccc2C)ccc1N,-7.48%
8,OCCCCO,-5.28%
9,O=[N+]([O-])c1cc(Cl)c(Cl)c(Cl)c1,-6.59%
10,CC(C)(COCC1CO1)COCC1CO1 (configuration not stated),21.1%
11,Cc1ccc2c(c1N)C(=O)c1ccccc1C2=O,-0.33% and -4.6%
12,CC(C)(C)OOC(=O)c1ccccc1,-18.8% and -11.9%
13,c1ccc(N=NNc2ccccc2)cc1,-2.24%
14,COC(C)(C)C,-12.9%
15,C(CCOCC1CO1)COCC1CO1 (configuration not stated),5.96%
16,CN(C)c1ccc(N)cc1,-13%
17,O=[N+]([O-])/C=C/c1ccccc1,-11.2%

# Target: Retinoic acid receptor RXR-alpha (Homo sapiens) (UniProt P19793)
# Sequence (P19793 whole entry, looked up): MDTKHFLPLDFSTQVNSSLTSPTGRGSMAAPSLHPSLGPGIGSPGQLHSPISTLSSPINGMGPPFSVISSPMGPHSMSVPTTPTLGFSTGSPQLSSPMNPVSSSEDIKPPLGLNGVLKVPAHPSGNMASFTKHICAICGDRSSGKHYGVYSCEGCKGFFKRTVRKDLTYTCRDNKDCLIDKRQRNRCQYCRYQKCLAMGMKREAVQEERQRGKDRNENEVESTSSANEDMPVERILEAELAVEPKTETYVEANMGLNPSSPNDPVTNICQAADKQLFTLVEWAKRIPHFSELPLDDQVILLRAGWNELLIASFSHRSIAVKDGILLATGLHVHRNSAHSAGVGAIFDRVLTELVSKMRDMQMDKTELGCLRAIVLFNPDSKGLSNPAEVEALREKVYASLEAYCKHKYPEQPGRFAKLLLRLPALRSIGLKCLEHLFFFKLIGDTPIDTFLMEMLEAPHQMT
# Experiment: as above
# Conditions: HEK293T RXRa-UAS-bla, beta-lactamase ratio, antagonist mode
# Outline: as §1
row,Structure (SMILES),max response
1,O=C(O)C(Br)Br,6.61% (inactive)
2,Cc1ccc(OP(=O)(Oc2ccc(C)cc2)Oc2ccc(C)cc2)cc1,-1.31% (inactive) and -25.6% (inactive)
3,Oc1c(Cl)c(Cl)cc(Cl)c1Cl,-10.3% (inactive)
4,Nc1ccc(Cc2ccc(N)c(Cl)c2)cc1Cl,-29.3% (inactive)
5,CN(C)c1ccc(N(C)C)cc1,17.1% (inactive)
6,O=[N+]([O-])c1c(Cl)c(Cl)c(Cl)c(Cl)c1Cl,-5.68% (inactive)
7,CN1CSC(=S)N(C)C1,-34.7% (inactive)
8,ClCC(Cl)Cl,7.8% (inactive)
9,C=CC(=O)OCCO,11.3% (inactive)
10,CC(C)Br,-3.19% (inactive)
11,O=[N+]([O-])c1ccc(O)c([N+](=O)[O-])c1,9.93% (inactive)
12,CC(C)[N+](=O)[O-],14.3% (inactive)
13,CCCC[N+](=O)[O-],-6.25% (inactive)
14,Cc1cc(-c2cc(C)c(N)c(C)c2)cc(C)c1N,-4.04% (inactive)
15,Nc1cc(Cl)ccc1O,-9.48% (inactive)
16,CCN(N=O)C(N)=O,-5.46% (inactive)
17,N#CC(Cl)(Cl)Cl,11.1% (inactive)

row,Structure (SMILES),max response
1,CCCCC(CC)COC(=O)c1ccc(C(=O)OCC(CC)CCCC)c(C(=O)OCC(CC)CCCC)c1 (configuration not stated),5.41% (inactive)
2,O=[N+]([O-])c1ccccc1CCl,-4.02% (inactive)
3,Cc1cc(C)cc(OP(=O)(Oc2cc(C)cc(C)c2)Oc2cc(C)cc(C)c2)c1,28.5% (inactive)
4,N#CC(Br)Br,18.7% (inactive)
5,O=C(O)C(Cl)Br (configuration not stated),0.341% (inactive)
6,Nc1ccc([N+](=O)[O-])cc1N,-24.9% (inactive) and -14.3% (inactive)
7,Cc1cc(N=Nc2ccccc2C)ccc1N,-17.1% (inactive)
8,OCCCCO,-1.35% (inactive)
9,O=[N+]([O-])c1cc(Cl)c(Cl)c(Cl)c1,-5.05% (inactive)
10,CC(C)(COCC1CO1)COCC1CO1 (configuration not stated),6.95% (inactive)
11,Cc1ccc2c(c1N)C(=O)c1ccccc1C2=O,9.57% (inactive) and -23.7% (inactive)
12,CC(C)(C)OOC(=O)c1ccccc1,2.22% (inactive) and 6.61% (inactive)
13,c1ccc(N=NNc2ccccc2)cc1,-17.2% (inactive)
14,COC(C)(C)C,6.43% (inactive)
15,C(CCOCC1CO1)COCC1CO1 (configuration not stated),15.6% (inactive)
16,CN(C)c1ccc(N)cc1,-17.1% (inactive)
17,O=[N+]([O-])/C=C/c1ccccc1,-0.636% (inactive)

# Target: Thyroid hormone receptor beta (Homo sapiens) (UniProt P10828)
# Experiment: qHTS assay for small molecule antagonists of thyroid hormone receptor beta signaling (AID 588547; active = well fitted inhibition curve with a large enough effect in the signal ratio, with a control signal flat, not every such curve was filed as active; the % refers to the signal ratio;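 note: cells stimulated with 0.4 nM T3 agonist during compound exposure; % is set by controls: 0 for no effect and ±100 for the full control effect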)
# Conditions: TR-UAS-bla HEK293, beta-lactamase ratio, antagonist mode, 18 h
# Outline: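 TR-UAS-bla GripTite HEK293 cells in 2% charcoal/dextran FBS medium; compounds 0.59 nM to 92 uM with T3 at 0.4nM final, 18 h at 37 C. Beta-lactamase read by CCF4 fluorescence (460/530 nm); Hill fits gave IC50 and efficacy.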
row,Structure (SMILES),activity change % (negative = inhibition)
1,O=C(O)C(Br)Br,8.3% (inactive)
2,Cc1ccc(OP(=O)(Oc2ccc(C)cc2)Oc2ccc(C)cc2)cc1,-7.32% (inactive) and 3.64% (inactive)
3,Oc1c(Cl)c(Cl)cc(Cl)c1Cl,23.1% (inactive)
4,CN(C)c1ccc(N(C)C)cc1,-0.335% (inactive)
5,Brc1ccc(Oc2ccc(Br)cc2Br)c(Br)c1,4.48% (inactive)
6,CN1CSC(=S)N(C)C1,21.7% (inactive) and -19% (inactive)
7,ClCC(Cl)Cl,8.38% (inactive)
8,CC(C)[N+](=O)[O-],5.36% (inactive)
9,CCCC[N+](=O)[O-],2.77% (inactive)
10,Cc1cc(-c2cc(C)c(N)c(C)c2)cc(C)c1N,5.74% (inactive)
11,CCN(N=O)C(N)=O,18.5% (inactive)
12,CCCCC(CC)COC(=O)c1ccc(C(=O)OCC(CC)CCCC)c(C(=O)OCC(CC)CCCC)c1 (configuration not stated),11.5% (inactive)
13,O=C(O)C(Br)CBr (configuration not stated),10.8% (inactive)
14,O=[N+]([O-])c1ccccc1CCl,8.81% (inactive)
15,Cc1cc(C)cc(OP(=O)(Oc2cc(C)cc(C)c2)Oc2cc(C)cc(C)c2)c1,2.87% (inactive)
16,N#CC(Br)Br,17% (inactive)
17,O=C(O)C(Cl)Br (configuration not stated),7.08% (inactive)
18,COP(=S)(OC)SCn1nnc2ccccc2c1=O,7.85% (inactive)
19,O=C(O)c1cccc(Cl)c1,7.72% (inactive)
20,Cc1cc(N=Nc2ccccc2C)ccc1N,-2.95% (inactive) and 5.44% (inactive)
21,OCCCCO,10.4% (inactive)
22,O=[N+]([O-])c1cc(Cl)c(Cl)c(Cl)c1,3.05% (inactive)
23,CC(C)(COCC1CO1)COCC1CO1 (configuration not stated),-13.4% (inactive)
24,Cc1ccc2c(c1N)C(=O)c1ccccc1C2=O,1.36% (inactive)
25,CC(C)(C)OOC(=O)c1ccccc1,11.4% (inactive)
26,c1ccc(N=NNc2ccccc2)cc1,0.0148% (inactive)
27,COC(C)(C)C,-17.3% (inactive)
28,C(CCOCC1CO1)COCC1CO1 (configuration not stated),16.3% (inactive)
29,CN(C)c1ccc(N)cc1,8.59% (inactive)
30,O=[N+]([O-])/C=C/c1ccccc1,-15.9% (inactive)
